This is part of a sample that, as a whole, favours compounds with a hit. Of some 79,000 tested, about 15% had one in any assay. Unmarked numbers belong to inactive results. Calls of active or inactive are those of the source. Rule as the data show it: active = growth inhibition above about 70%; inactive = the rest.
experiment: NCI Yeast Anticancer Drug Screen. Data for the mec2-1 strain (AID 157); conditions: S. cerevisiae mec2-1 strain, at 50.0 µM, stronger effect = higher value
Outline: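 mec2-1 yeast strain, carrying an alteration in DNA damage repair or cell cycle control, was exposed to compounds; growth inhibition was measured relative to vehicle-treated controls.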

Row | SMILES | growth inhibition
1 | Cc1cccc2c(C(O)CBr)cc(-c3ccc(Cl)cc3)nc12 (stereo unspecified) | 96.1% (active)
2 | CN(C)C[C@H]1CC[C@@H](CN(C)C)C1=O | 57.3%
3 | CC1=C(SCCO)C(=O)c2ccccc2C1=O | 73.3% (active)
4 | COC(=O)CCNc1c2ccccc2nc2cccc([N+](=O)[O-])c12 | 91.3% (active)
5 | CC(/C=C/c1ccc2c(c1)OCO2)[N+](=O)[O-] (stereo unspecified) | 99.7% (active)
6 | COC(=O)C1=C(C)NC(C)=C(C(=O)OCCCN2CCC(c3ccccc3)(c3ccccc3)CC2)C1c1cccc([N+](=O)[O-])c1 (stereo unspecified) | 95.9% (active)
7 | CCOC(=O)c1cnc2c(C(F)(F)F)cccc2c1N=[N+]=[N-] | 17.6%
8 | O=[N+]([O-])c1cc2no[n+]([O-])c2cc1N1CCCCC1 | 92.8% (active)
9 | COC(=O)c1ccc(NCC2=CC(=O)C=CC2=O)cc1O | 93.2% (active)
10 | CCCCCCCCNC(=O)C1=C(C)NC(C)=C(C(=O)NCCCCCCCC)C1 | -5.25%
11 | S=C(Nc1ccc(Cl)c(Cl)c1)SCc1ccc2c(c1)OCO2 | 92.1% (active)
12 | O=S(=O)(CCCl)c1ccccc1Cl | 91.8% (active)
13 | Nc1ccccc1CC(O)C(=O)O (stereo unspecified) | 52.1%
14 | CN(C)c1ccc(Sc2ccc3nc(N)nc(N)c3c2)cc1 | 89.3% (active)
15 | CC(C)C1=CCC2C(=C1)CCC1C(C)(C(=O)O)CCCC21C (stereo unspecified) (tested in a mixture with another compound) | 85.2% (active)
16 | Cc1ccc(S(=O)(=O)Oc2cc(Cl)c(Cl)cc2Cl)cc1 | -21.8%
